According to the supplement of paper PMC11417369:
Over roughly 25,000 sequences, “ln(normalized median fluorescence intensity)” has its median near 9.7; the highest 2% begin near 11. Shown is part of a subset that was picked to be rich in the highest values.

Each sequence was assayed on PfAP2-HC AP2 domain (GST-tagged) (assay: gcPBM binding intensity (ln(normalized median fluorescence intensity)); higher = stronger DNA binding).
Outline: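 Binding intensity is the highest Masliner-normalised natural-log median intensity over replicate spots in either probe orientation. To obtain it, GST-tagged P. falciparum DNA-binding domains made in E. coli were incubated for 1 h on an Agilent 4 × 180k array of primer-extended double-stranded 36-bp intergenic genomic probes plus negative controls. Detection used Alexa488 anti-GST antibody with scanning at 488 nm.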
With “AATAAGTATACACATACACACACACCCAAAAAAAAA [CACACA_site8034]” the “gcPBM binding intensity (ln)” value was 11.
“CACACCCACAGACACACACACACATATATAATATAT [CACACA_site594]” was tested, and the “gcPBM binding intensity (ln)” value was 11.4.
“TTTATTTTTATGGTCACACATATTTTTAAAACTATA [CACACA_site4372]” was tested, and the “gcPBM binding intensity (ln)” value was 9.77.
In the case of “AGGTTATATATGAACAAAAATAAAATATTCATAGGC [TGCATGCA_negctrl_site46]”, the “gcPBM binding intensity (ln)” value is reported as 9.77.
With “ATAAAGAAATAAAGTTGTACATTATATATATATATA [XGTACX_site7729]” the “gcPBM binding intensity (ln)” value was 9.61.
In the case of “ATCTTTTATATATTCACACATAAAATTATACAGATA [CACACA_site5277]”, the “gcPBM binding intensity (ln)” value is reported as 9.46.
“ATTAGTATTAGATGATGTACATTTATATTGAAATAT [XGTACX_site8537]” was tested, and the “gcPBM binding intensity (ln)” value was 9.63.
For “ATATATATTTAAACTACACACGCATATCTTAGAAAT [CACACA_site8348]”, the “gcPBM binding intensity (ln)” value was 10.1.
In the case of “ATACAATACAAAAACACACACAAAAAAAGAAAAGGA [CACACA_site2156]”, the “gcPBM binding intensity (ln)” value is reported as 10.4.
With “TACACCCACCCACATACACACACATACACATATATA [CACACA_site8503]” the “gcPBM binding intensity (ln)” value was 10.8.
For “TTAATATAAGCAAATACACACACACCGATATATATA [CACACA_site9269]”, the “gcPBM binding intensity (ln)” value was 11.1.
With “AAAAGATAATTATGCACACACACACCCCCACCCAAC [CACACA_site2570]” the “gcPBM binding intensity (ln)” value was 10.9.
“AATATATACACATGCGCACACACAAGTGGGAAATTT [CACACA_site8527]” was tested, and the “gcPBM binding intensity (ln)” value was 10.2.
“ATATAAAATAGACACGCACACAAAAAAAAAAAAAAA [CACACA_site3522]” was tested, and the “gcPBM binding intensity (ln)” value was 10.4.
With “GTCATATTAATATGTACACACATATTTATATTTATA [CACACA_site6798]” the “gcPBM binding intensity (ln)” value was 9.83.
For “CACCCACCCACATACACACACATACACATATATATA [CACACA_site1722]”, the “gcPBM binding intensity (ln)” value was 10.3.
In the case of “TAGATACAGAAACACACACACACATACATATATACA [CACACA_site3437]”, the “gcPBM binding intensity (ln)” value is reported as 10.6.
In the case of “TAAAAATTGAAGCACACACACAAAAGAAATACAATA [CACACA_site1113]”, the “gcPBM binding intensity (ln)” value is reported as 10.9.
In the case of “AATATAATATATATTAGTACATATATATATATATAT [XGTACX_site870]”, the “gcPBM binding intensity (ln)” value is reported as 9.58.
“ATAAAAAAAGGACACACACACATATATTTATTTATA [CACACA_site7438]” was tested, and the “gcPBM binding intensity (ln)” value was 10.5.
With “ACACAAAAAATAAAAATATATATATATTATATATAT [CACACA_negctrl_site1489]” the “gcPBM binding intensity (ln)” value was 9.75.
For “AAAAATTTGGCATACACACACACACGCACACGCACA [CACACA_site6422]”, the “gcPBM binding intensity (ln)” value was 10.6.
For “AAATTGAGACAACAGGTGCATATAAATATACAGTGT [GTGCAC_site9634]”, the “gcPBM binding intensity (ln)” value was 9.79.
“ACGTTTTATTTTTATTGTACTCACATTGAAATGAAT [XGTACX_site6094]” was tested, and the “gcPBM binding intensity (ln)” value was 10.
With “ATATCTTATATTATCACACACACACCCACAAAACAG [CACACA_site1464]” the “gcPBM binding intensity (ln)” value was 11.5.
In the case of “TAAACATACATATACACACACACACCCACACCCACA [CACACA_site492]”, the “gcPBM binding intensity (ln)” value is reported as 11.6.
For “AAAAAGAAAAAACTTACACACATATATACACCCATG [CACACA_site8079]”, the “gcPBM binding intensity (ln)” value was 11.3.
“CATATATATAAATACACACACACACCCCTTATAATT [CACACA_site4064]” was tested, and the “gcPBM binding intensity (ln)” value was 10.6.
In the case of “ATAGAAACATATTGACGTACAGTATAATAATACAGT [XGTACX_site197]”, the “gcPBM binding intensity (ln)” value is reported as 9.91.
For “AAAAAATATAAAAAAACACACAAAAAAAAAAAAAAA [CACACA_site1382]”, the “gcPBM binding intensity (ln)” value was 9.71.
With “ATAAATATAGGACACACACACATATTATATATATAT [CACACA_site5658]” the “gcPBM binding intensity (ln)” value was 10.5.
With “TATGTGAATATAATCACACACAATACGGAAAGAGAC [CACACA_site7311]” the “gcPBM binding intensity (ln)” value was 11.2.
For “TCATTCATAAAAATAACACACAAAAAAAAAAAAAAA [CACACA_site1800]”, the “gcPBM binding intensity (ln)” value was 9.62.
With “TTTATAAAATTATTTGCATGTAACAATTATAAATTG [TGCATGCA_site1026]” the “gcPBM binding intensity (ln)” value was 9.42.
With “CAATCATGGTTTTACACACACATGCATGTGAAAATT [CACACA_site4870]” the “gcPBM binding intensity (ln)” value was 9.8.
